{"source": "PubChem BioAssay (NCATS)", "note": "Records with an inconclusive call do not appear. Activity calls are given as the source filed them. The call rests on the fitted dose curve; in most records, active means well fitted inhibition curve with a large enough effect; inconclusive means small, poorly fitted or top-dose-only effect; inactive means flat fitted curve, though single readings scatter.", "data": [{"system": "CRL-7250", "assay": "qHTS assay to identify novel small-molecules to repurpose for Merkel cell carcinoma treatment (AID 1296009); further: nearly all actives have a fitted effect of over 60% in size", "conditions": "MCC and control cell lines, CellTiter-Glo viability, 72 h; series mostly up to 92 µM; activity change, negative = cytotoxicity: at the top concentration", "outline": "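Dose-response viability screen; 72 hr exposure at 37 degree celsius; CellTiter-Glo added, 10 min room temperature, luminescence read; RLUs scaled between no-cell and DMSO wells.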", "values": [{"molecule": "C[C@@H]1O[C@@H](O[C@H]2[C@H](O)[C@@H](O)[C@H](OC[C@H]3O[C@@H](OC(=O)[C@]45CCC(C)(C)C[C@H]4C4=CCC6[C@@]7(C)C[C@@H](O)[C@H](O)[C@@](C)(CO)C7[C@H](O)C[C@@]6(C)[C@]4(C)CC5)[C@H](O)[C@@H](O)[C@@H]3O)O[C@@H]2CO)[C@H](O)[C@H](O)[C@H]1O", "note": "(some centres not stated)", "outcome": "inactive [at 9.27 µM]"}, {"molecule": "COC(=O)C(C)C1CCC2(C)C(=O)C=CC(C)(O)C2C1O", "note": "(configuration not stated)", "outcome": "inactive"}, {"molecule": "Cc1c(NC(=O)N2CCOCC2)ccc2c1c1ccccc1n2C(C)C", "outcome": "inactive"}, {"molecule": "C[C@]1(OC(=O)/C=C/c2ccccc2)C[C@H](O)[C@]2(O)C=CO[C@@H](O[C@@H]3O[C@H](CO)[C@@H](O)[C@H](O)[C@H]3O)C12", "note": "(some centres not stated)", "outcome": "inactive [at 17.4 µM]"}, {"molecule": "O=C(NCc1ccc(OC(F)(F)F)cc1)C1c2ccccc2C(=O)N1C1CCOCC1", "note": "(configuration not stated)", "outcome": "inactive"}, {"molecule": "CC1=CC(=O)CC(C)(C)C1CCC(C)O[C@@H]1O[C@H](CO)[C@@H](O)[C@H](O)[C@H]1O", "note": "(some centres not stated)", "outcome": "inactive"}, {"molecule": "C[C@@H]1CC[C@@]23CC[C@]4(C)[C@@](C=CC5[C@@]6(C)CC[C@H](O)C(C)(C)C6CC[C@]54C)(OC2=O)C3[C@H]1C", "note": "(some centres not stated)", "outcome": "inactive [at 17.4 µM]"}]}]}
